Compound activity as filed in PubChem.
Rows were chosen to be rich in hits. Some 2.1% of all compounds tested hit in one or more screens of this group.
Rce1 inh: blocks yeast Ras-converting enzyme. Q03530. yeast membranes, quenched prenylated peptide cleavage fluorescence. calls only. actives 0.27% (n = 290,000);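 active = fall in fluorescence gain of 50% or more versus controls, with final raw signal at or below 3038400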
ADAM10 inh: inhibitors of human ADAM10; O14672; recombinant ADAM10, EDANS/DABCYL FRET peptide cleavage, 3 h; inhibition, % at 7 µM; actives 0.62% (n = 370,000);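 active = inhibition above a per-campaign cutoff equal to the mean of compounds falling between control-based bounds plus 3 SD, cut at about 20% in these data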
ADAM17 inh: ADAM17 inhibition, QFRET primary screen. inhibition, % at 6.95 µM. AID 720648. recombinant ADAM17, EDANS/DABCYL FRET peptide cleavage. actives 0.83% (n = 370,000);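 active = inhibition above the mean of compounds lying between control limits plus 3 SD, set per campaign, cut at about 8.5% in these data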
Target sequence (P78536 215-824 limits assumed): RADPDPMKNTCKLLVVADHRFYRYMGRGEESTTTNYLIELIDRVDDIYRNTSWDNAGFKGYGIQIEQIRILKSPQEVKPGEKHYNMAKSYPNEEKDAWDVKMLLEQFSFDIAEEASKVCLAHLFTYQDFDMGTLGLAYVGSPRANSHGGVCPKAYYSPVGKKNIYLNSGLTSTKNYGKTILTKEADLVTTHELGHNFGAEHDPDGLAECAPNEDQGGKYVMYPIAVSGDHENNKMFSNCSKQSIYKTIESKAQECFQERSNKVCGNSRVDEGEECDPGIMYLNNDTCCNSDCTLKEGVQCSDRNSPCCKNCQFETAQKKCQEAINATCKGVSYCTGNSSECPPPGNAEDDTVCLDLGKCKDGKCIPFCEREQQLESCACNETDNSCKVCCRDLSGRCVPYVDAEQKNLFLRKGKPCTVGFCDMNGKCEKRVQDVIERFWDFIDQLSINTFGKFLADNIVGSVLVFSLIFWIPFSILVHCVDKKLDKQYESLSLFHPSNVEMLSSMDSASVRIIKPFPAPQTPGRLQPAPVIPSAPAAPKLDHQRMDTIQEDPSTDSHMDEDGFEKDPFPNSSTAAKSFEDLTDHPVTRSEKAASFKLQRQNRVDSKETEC
PLCg1 inh: PLC-gamma1 (human) inhibition, primary screen; P19174; purified PLC-gamma1, fluorogenic substrate, fluorescence; inhibition, % at 12.2 µM; AID 720700; actives 0.84% (n = 370,000); in the data active = inhibition above about 9.5%
PLCb3 inh: inhibitors of human phospholipase C beta3. Q01970. Purified PLC-beta3, fluorogenic substrate, fluorescence. actives 0.18% (n = 370,000). AID 720704. inhibition, % at 12.2 µM; in the data active = inhibition above about 11%
ADAM10 confirm: confirmation of inhibitors of human ADAM10 | shares compounds with ADAM10 inh | ADAM10 QFRET peptide cleavage, EDANS fluorescence | inhibition, % at 6.95 µM | actives 1% (n = 2,100);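 active = inhibition above about 20% chosen separately for each screening run, limit read from the data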
ADAM17 ctr: counter-screen for ADAM10 exosite inhibitors: inhibitors of human ADAM17. shares compounds with ADAM10 inh. ADAM17 QFRET peptide cleavage, EDANS fluorescence. inhibition, % at 6.95 µM. actives 0.5% (n = 2,100). AID 743214;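 active = mean triplicate inhibition above the solvent-only control wells' mean plus 3 SD, cut at about 12% in these data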
ADAM10 counter: counter-screen for ADAM17 exosite inhibitors: inhibitors of human ADAM10. inhibition, % at 6.95 µM. actives 47% (n = 2,900). AID 743256. recombinant ADAM10, EDANS/DABCYL FRET peptide cleavage, 3 h. shares compounds with ADAM17 inh;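 active = mean inhibition over the triplicate runs exceeds the activity threshold set in the earlier primary screen, cut at about 20% in these data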
ADAM17 confirm: human ADAM17 inhibition, confirmation | actives 65% (n = 2,900) | AID 743257 | inhibition, % at 6.95 µM | recombinant ADAM17, EDANS/DABCYL QFRET peptide cleavage | shares compounds with ADAM17 inh;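 active = mean inhibition across replicates above the hit cutoff set in the primary screen, cut at about 8.5% in these data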
Each line names hits and unclear results; the compound was inactive in the other large screens (follow-up assays come after a bar, where shown).

FC(F)(F)c1ccccc1Cc1c(-c2ccco2)nc2c3ccccc3ccn12	none (no result: Rce1 inh)
CCOC(=O)C1CCCCN1C(=O)CCn1nnnc1CN1CCOCC1 (configuration not stated)	none
CC(C)(C)OC(=O)N1CCC(N[C@@H](Cc2ccccc2)C(=O)NCCc2c[nH]c3ccccc23)(C(=O)NC2CCCCC2)CC1	ADAM10 inh 24, ADAM17 inh 10 (no result: Rce1 inh) | ADAM10 confirm inactive | ADAM17 ctr inactive | ADAM10 counter 34 | ADAM17 confirm 19
COc1ccc(NC(=O)c2cccc(S(=O)(=O)N(C)c3ccccc3)c2)cn1	none
Cc1ccc(S(=O)(=O)N2C[C@H]3N(C(=O)OC(C)C)N(C(=O)OC(C)C)C[C@H](OC(=O)Nc4cccs4)[C@@]3(O)C2)cc1	none (no result: Rce1 inh)
Cc1cccc(OCCCSc2nc3ccccc3[nH]2)c1	ADAM10 inh 21, ADAM17 inh 10 | ADAM10 confirm inactive | ADAM17 ctr inactive | ADAM10 counter inactive | ADAM17 confirm 9.8
C=CC[C@H](CC(=O)N(CCO)Cc1ccccc1)C(=O)N[C@H](COC(=O)[C@@H](CC=C)CC(=O)OC(C)(C)C)Cc1c[nH]c2ccccc12	ADAM10 inh 25.7, ADAM17 inh 12.8 (no result: Rce1 inh) | ADAM10 confirm inactive | ADAM17 ctr inactive | ADAM10 counter 45.4 | ADAM17 confirm 22.4
Cc1ccc(-c2ccc(OC(=O)c3ccc(=O)[nH]c3)c(C)c2)cc1	none
C[C@H](NC(=O)C(c1ccccc1)c1ccccc1)c1ccccc1	none
O=C(COC(=O)c1cccc(S(=O)(=O)N2CCCCC2)c1)NCc1ccccc1	none (no result: Rce1 inh)
Cc1ccc(S(=O)(=O)N/N=C/c2ccc(OS(=O)(=O)c3ccc(C)c([N+](=O)[O-])c3)cc2)cc1	ADAM10 inh 26, ADAM17 inh 12 | ADAM10 confirm inactive | ADAM17 ctr inactive | ADAM10 counter 36 | ADAM17 confirm 20
C=CCC[C@@H](Cc1ccc(F)cc1)C(=O)OC[C@@H](Cc1c[nH]c2ccccc12)NC(=O)[C@@H](CC=C)CC(=O)NCCO	ADAM10 inh 27.6, ADAM17 inh 16.6 (no result: Rce1 inh) | ADAM10 confirm inactive | ADAM17 ctr inactive | ADAM10 counter 28.7 | ADAM17 confirm 14.8
COc1ccc(NC(=O)c2cccc(Oc3ccc([N+](=O)[O-])cc3Cl)c2)cc1	ADAM10 inh 21.7, ADAM17 inh 10.4 | ADAM10 confirm inactive | ADAM17 ctr inactive | ADAM10 counter 30.4 | ADAM17 confirm 17.8
C[C@@H]1CN([C@@H](C)CO)C(=O)Cc2cc(NC(=O)Nc3ccc(C(F)(F)F)cc3)ccc2O[C@@H]1CN(C)S(=O)(=O)c1ccc(Cl)cc1	ADAM10 inh 35, ADAM17 inh 15 (no result: Rce1 inh) | ADAM10 confirm inactive | ADAM17 ctr inactive | ADAM10 counter 51 | ADAM17 confirm 27
C=CCC[C@H](Cc1ccc(F)cc1)C(=O)OC[C@@H](Cc1c[nH]c2ccccc12)NC(=O)[C@@H](CC=C)CC(=O)N(CCO)Cc1ccccc1	ADAM10 inh 41.3, ADAM17 inh 15.0 (no result: Rce1 inh) | ADAM10 confirm inactive | ADAM17 ctr inactive | ADAM10 counter 48.5 | ADAM17 confirm 23.1
CCc1nc2ccccc2c(C(=O)OCC(=O)Nc2ccc(S(=O)(=O)N3CCOCC3)cc2)c1C	ADAM10 inh 20, ADAM17 inh 10.0 | ADAM10 confirm inactive | ADAM17 ctr inactive | ADAM10 counter 21 | ADAM17 confirm 12
C=C(C)COc1ccc(-c2n[nH]c(C)c2Oc2ccccc2OC)c(O)c1	ADAM10 inh 26, ADAM17 inh 12 | ADAM10 confirm inactive | ADAM17 ctr inactive | ADAM10 counter 41 | ADAM17 confirm 20
CCc1noc(C)c1C(=O)NNC(=O)COc1ccc(Br)cc1	none
COC(=O)[C@]12C[C@H](CC(=O)NCc3cccc(C(F)(F)F)c3)C(=O)N(CCc3ccc(OC)c(OC)c3)C1=C[C@H](C(C)C)O[C@@H]2C1CC1	ADAM10 inh 22, ADAM17 inh 13 (no result: Rce1 inh) | ADAM10 confirm inactive | ADAM17 ctr inactive | ADAM10 counter 22 | ADAM17 confirm 8.9
O=C(NCCNC(=O)c1cc(OCC(F)(F)F)ccc1OCC(F)(F)F)Nc1cccc(C(F)(F)F)c1	ADAM10 inh 37, ADAM17 inh 12 | ADAM10 confirm inactive | ADAM17 ctr inactive | ADAM10 counter 24 | ADAM17 confirm 14
CCOc1ccc(C(Nc2cccnc2)c2cc(Cl)c3cccnc3c2O)cc1 (configuration not stated)	ADAM10 inh 22, ADAM17 inh 15 | ADAM10 confirm 45 | ADAM17 ctr 15 | ADAM10 counter 49 | ADAM17 confirm 28
FC(F)(F)c1nc(-c2ccncc2)ncc1-c1nnnn1-c1ccccc1	none
O=[N+]([O-])c1ccccc1CNC1CCCCCC1	none
COc1ccc(CN(CCC(c2ccc(F)cc2)C2CCOC(C)(C)C2)C(=O)c2ccco2)cc1 (configuration not stated)	ADAM10 inh 21.5, ADAM17 inh 13.9 | ADAM10 confirm inactive | ADAM17 ctr inactive | ADAM10 counter 24.7 | ADAM17 confirm 14.9
Cc1cc(C)cc(NC(=O)C2(c3ccccc3)CC2(Cl)Cl)c1 (configuration not stated)	ADAM10 inh 20.4, ADAM17 inh 9.9 | ADAM10 confirm inactive | ADAM17 ctr inactive | ADAM10 counter inactive | ADAM17 confirm 9.6
O=C(Nc1ccccc1)Nc1cc(OCC(F)(F)F)cc(OCC(F)(F)F)c1	ADAM10 inh 31, ADAM17 inh 15 | ADAM10 confirm inactive | ADAM17 ctr inactive | ADAM10 counter 28 | ADAM17 confirm 17
CCC(=O)Nc1cccc(C2=NOC3(C2)C[C@@H](C(N)=O)N(C(=O)c2ccccc2C(=O)c2ccccc2)C3)c1 (some centres not stated)	none
O=C(OCC(=O)c1c[nH]c2ccccc12)c1cccc(S(=O)(=O)N2CCCCCC2)c1	ADAM10 inh 26.9, ADAM17 inh 11.6 | ADAM10 confirm inactive | ADAM17 ctr inactive | ADAM10 counter inactive | ADAM17 confirm 8.7
Cc1ccc(NC(=O)Cc2ccccc2Cl)cc1S(=O)(=O)N(C)C	none
Cc1nc2ccccn2c1C(=O)N/N=C/c1ccc2c(c1)OCO2	none
C=C(C)COc1ccc(-c2[nH]ncc2-c2ccccc2)c(O)c1	ADAM10 inh 24, ADAM17 inh 11 | ADAM10 confirm inactive | ADAM17 ctr inactive | ADAM10 counter 34 | ADAM17 confirm 17
